# Counter-ions that a name gives are not always drawn. ± gives the standard deviation of the averaged measurements.
# What was measured:
# Test in all cases: growth (OD600 after 10 h); higher = more growth (less inhibition)
# [1] = tested on: E. coli TESEC Alr+ wild-type control; details: compound 0.1 mM; raw OD600 reference: median of DMSO wells 0.241, cell-free background 0.041
# Procedure: (§1)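 TESEC Mtb Alr E. coli, or the Alr+ wild-type control, in 384-well plates with Prestwick library compounds at 0.1 mM and 1% DMSO, across arabinose induction levels of 1E3 to 1E7 nM. Growth is read as OD600 after 10 h at 37 °C in triplicate biological replicates.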
# E. coli TESEC Mtb Alr [2] = details: compound 0.1 mM
# Procedure: as §1
# E. coli TESEC Mtb Asd = details: compound 0.1 mM
# Procedure: (§2)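 TESEC E. coli strains in which the native enzyme is deleted and replaced by arabinose-inducible Mtb Asd, DapB, CysH or TrpD, each grown in its selective medium. Strains were screened against the Prestwick library at 0.1 mM and 1% DMSO in 384-well format at low and high arabinose induction. Growth is read as OD600 after 10 h in triplicate.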
# E. coli TESEC Mtb DapB = details: compound 0.1 mM
# Procedure: as §2
# [3] = tested on: E. coli TESEC Alr+ wild-type control; details: compound 0.1 mM; raw OD600 reference: median of DMSO wells 0.49, cell-free background 0.052
# Procedure: (§3)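 TESEC Mtb Alr E. coli (ΔaraC ΔtolC ΔentC Δalr ΔdadX, arabinose-inducible Mtb Alr) or the Alr+ wild-type control strain, grown in defined M9-fructose medium without D-alanine in 96-well plates with Prestwick library compounds at 0.1 mM and 1% DMSO. Low Alr induction is 0.1 µM arabinose and high induction is 10 mM arabinose.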
# E. coli TESEC Mtb Alr [4] = details: compound 0.1 mM; remark: listed apart in the source
# Procedure: as §3
# [5] = arabinose 1000 nM, raw OD600 reference: median of DMSO wells 0.294, cell-free background 0.041
# [6] = arabinose 10000 nM, raw OD600 reference: median of DMSO wells 0.264, cell-free background 0.041
# [7] = arabinose 100000 nM, raw OD600 reference: median of DMSO wells 0.201, cell-free background 0.041
# [8] = arabinose 1000000 nM, raw OD600 reference: median of DMSO wells 0.193, cell-free background 0.041
# [9] = arabinose 10000000 nM, raw OD600 reference: median of DMSO wells 0.146, cell-free background 0.041
# [10] = arabinose induction (level): High, raw OD600 reference: median of DMSO wells 0.331, cell-free background 0.041
# [11] = arabinose induction (level): Low, raw OD600 reference: median of DMSO wells 0.417, cell-free background 0.041
# [12] = arabinose induction (level): High, raw OD600 reference: median of DMSO wells […], cell-free background 0.041
# [13] = arabinose induction (level): Low, raw OD600 reference: median of DMSO wells 0.227, cell-free background 0.041
# [14] = arabinose 100 nM, raw OD600 reference: median of DMSO wells 0.413, cell-free background 0.052
# [15] = arabinose 10000000 nM, raw OD600 reference: median of DMSO wells […], cell-free background 0.052
Structure (SMILES),growth [1],growth (E. coli TESEC Mtb Alr [2]; [5]),growth (E. coli TESEC Mtb Alr [2]; [6]),growth (E. coli TESEC Mtb Alr [2]; [7]),growth (E. coli TESEC Mtb Alr [2]; [8]),growth (E. coli TESEC Mtb Alr [2]; [9]),growth (E. coli TESEC Mtb Asd; [10]),growth (E. coli TESEC Mtb Asd; [11]),growth (E. coli TESEC Mtb DapB; [12]),growth (E. coli TESEC Mtb DapB; [13]),growth [3],growth (E. coli TESEC Mtb Alr [4]; [14]),growth (E. coli TESEC Mtb Alr [4]; [15])
O=C1CN(/N=C/c2ccc([N+](=O)[O-])o2)C(=O)N1 [Nitrofurantoin],0.0453 ± 0.00076,0.181 ± 0.0058,0.0822 ± 0.0037,0.04437 ± 0.00021,0.0737 ± 0.0054,0.0451 ± 0.00093,0.196 ± 0.034,0.341 ± 0.038,0.172 ± 0.009,0.218 ± 0.034,0.053 ± 0.00026,0.0546 ± 0.0087,0.055 ± 0.0017
Nc1nc(N)c2nc(-c3ccccc3)c(N)nc2n1 [Triamterene],0.135 ± 0.0027,0.146 ± 0.012,0.12 ± 0.0045,0.138 ± 0.0069,0.0711 ± 0.0011,0.119 ± 0.0058,0.235 ± 0.014,0.411 ± 0.015,0.165 ± 0.0077,0.203 ± 0.046,0.422 ± 0.0047,0.416 ± 0.0074,0.122 ± 0.016
CCC(NC(C)C)C(O)c1ccc(O)c(O)c1 (stereo not drawn) [Isoetharine mesylate salt],0.196 ± 0.0071,0.303 ± 0.012,0.277 ± 0.005,0.188 ± 0.018,0.18 ± 0.0035,0.155 ± 0.0024,0.309 ± 0.11,0.37 ± 0.062,0.187 ± 0.0097,0.226 ± 0.031,0.64 ± 0.039,0.401 ± 0.032,0.344 ± 0.019
CN1C(C)(C)CCCC1(C)C [Pempidine tartrate],0.245 ± 0.0082,0.307 ± 0.017,0.284 ± 0.0059,0.183 ± 0.026,0.196 ± 0.0024,0.143 ± 0.011,0.343 ± 0.023,0.434 ± 0.024,0.203 ± 0.024,0.239 ± 0.043,0.572 ± 0.089,0.4074 ± 0.0021,0.335 ± 0.011
CNC(=O)c1c(I)c(C(=O)NCC(=O)Nc2c(I)c(C(=O)O)c(I)c(C(=O)NCCO)c2I)c(I)c(N(C)C(C)=O)c1I [Ioxaglic acid],0.239 ± 0.0087,0.2972 ± 0.0024,0.28 ± 0.0056,0.219 ± 0.0065,0.215 ± 0.015,0.139 ± 0.0059,0.343 ± 0.027,0.359 ± 0.048,0.198 ± 0.013,0.211 ± 0.013,0.606 ± 0.023,0.426 ± 0.0094,0.3518 ± 0.0018
NCc1ccc(S(N)(=O)=O)cc1 [Mafenide hydrochloride],0.248 ± 0.0039,0.295 ± 0.021,0.259 ± 0.0097,0.187 ± 0.015,0.177 ± 0.0036,0.14 ± 0.0058,0.358 ± 0.018,0.41 ± 0.044,0.199 ± 0.0035,0.251 ± 0.032,0.418 ± 0.046,0.418 ± 0.0068,0.373 ± 0.018
Cc1onc(-c2ccccc2)c1-c1ccc(S(N)(=O)=O)cc1 [Valdecoxib],0.124 ± 0.0019,0.173 ± 0.0027,0.216 ± 0.029,0.148 ± 0.0053,0.0949 ± 0.0023,0.122 ± 0.0014,0.196 ± 0.038,0.245 ± 0.045,0.178 ± 0.015,0.229 ± 0.022,0.388 ± 0.027,0.4007 ± 0.0035,0.198 ± 0.016
CC(=O)CC(c1ccccc1)c1c(O)c2ccccc2oc1=O (stereo not drawn) [Warfarin],0.251 ± 0.012,0.273 ± 0.007,0.2271 ± 0.0011,0.139 ± 0.0062,0.15 ± 0.0059,0.126 ± 0.0063,0.351 ± 0.065,0.391 ± 0.072,0.2 ± 0.011,0.231 ± 0.021,0.492 ± 0.081,0.39 ± 0.0054,0.342 ± 0.012
C#C[C@]1(O)CC[C@H]2[C@@H]3CCC4=CC(=O)CC[C@@H]4[C@H]3CC[C@@]21C [Norethindrone],0.196 ± 0.042,0.221 ± 0.017,0.221 ± 0.012,0.179 ± 0.012,0.1044 ± 0.00092,0.134 ± 0.0033,0.286 ± 0.041,0.362 ± 0.058,0.183 ± 0.0096,0.21 ± 0.042,0.427 ± 0.016,0.397 ± 0.0089,0.233 ± 0.014
CC(=O)[C@H]1CC[C@H]2[C@@H]3C[C@H](C)C4=CC(=O)CC[C@]4(C)[C@H]3[C@@H](O)C[C@]12C [Medrysone],0.122 ± 0.0039,0.162 ± 0.0096,0.2463 ± 0.002,0.1231 ± 0.00055,0.112 ± 0.003,0.138 ± 0.0029,0.217 ± 0.02,0.385 ± 0.041,0.179 ± 0.018,0.18 ± 0.0064,0.457 ± 0.067,0.399 ± 0.0044,0.213 ± 0.018
COC(=O)[C@H](c1ccccc1Cl)N1CCc2sccc2C1 [Clopidogrel],0.0938 ± 0.0032,0.0873 ± 0.0047,0.0411 ± 0.0013,0.0991 ± 0.004,0.0439 ± 0.00078,0.0663 ± 0.00069,0.158 ± 0.014,0.128 ± 0.0029,0.153 ± 0.015,0.159 ± 0.012,0.3176 ± 0.0024,0.38 ± 0.016,0.0754 ± 0.014
COc1cc(NS(=O)(=O)c2ccc(N)cc2)nc(OC)n1 [Sulfadimethoxine],0.2298 ± 0.0014,0.264 ± 0.011,0.177 ± 0.01,0.2126 ± 0.0014,0.106 ± 0.0049,0.139 ± 0.0065,0.266 ± 0.0084,0.403 ± 0.025,0.192 ± 0.0042,0.213 ± 0.015,0.46 ± 0.053,0.425 ± 0.0055,0.332 ± 0.031
O=C1[C@H]2CCCC[C@H]2C(=O)N1CCCCN1CCN(c2nsc3ccccc23)CC1 [Perospirone],0.131 ± 0.0041,0.225 ± 0.0052,0.257 ± 0.0052,0.146 ± 0.0072,0.103 ± 0.0012,0.1416 ± 0.00075,0.188 ± 0.026,0.369 ± 0.015,0.174 ± 0.013,0.241 ± 0.037,0.432 ± 0.016,0.419 ± 0.0096,0.29 ± 0.027
NC(=O)N1c2ccccc2C=Cc2ccccc21 [Carbamazepine],0.241 ± 0.0068,0.281 ± 0.0037,0.239 ± 0.0011,0.182 ± 0.032,0.173 ± 0.0066,0.142 ± 0.00057,0.36 ± 0.013,0.35 ± 0.059,0.194 ± 0.018,0.237 ± 0.046,0.491 ± 0.0058,0.405 ± 0.0088,0.272 ± 0.12
Cc1cc2c(cc1S(N)(=O)=O)S(=O)(=O)CCC2 [Meticrane],0.252 ± 0.0068,0.292 ± 0.011,0.259 ± 0.012,0.234 ± 0.034,0.172 ± 0.013,0.142 ± 0.0066,0.389 ± 0.044,0.425 ± 0.049,0.186 ± 0.0019,0.281 ± 0.079,0.423 ± 0.008,0.408 ± 0.0074,0.254 ± 0.17
CN1CCN(c2c(F)cc3c(=O)c(C(=O)O)cn(CCF)c3c2F)CC1 [Fleroxacin],0.0517 ± 0.002,0.04717 ± 0.00045,0.0416 ± 0.0006,0.0505 ± 0.0014,0.0445 ± 0.00081,0.0554 ± 0.00072,0.0848 ± 0.0081,0.0766 ± 0.014,0.0682 ± 0.001,0.0599 ± 0.003,0.0565 ± 0.002,0.0555 ± 0.0013,0.05217 ± 5.8e-05

# — the supplement of paper PMC9262897, “Low-cost anti-mycobacterial drug discovery using engineered E. coli” (Nature Communications, 2022)
